# Results: PubChem BioAssay (Tox21)
# Results filed as inconclusive are left out. Where a call stands in place of a potency, no number is given. A number with no mark means an inactive call. Active and inactive are the calls of the source. The call rests on the fitted dose curve; in most records, active means well fitted cell-killing curve with a large enough effect in the repeat runs; inconclusive means weak or mixed curves, or effect the other way; inactive means flat fitted curve, though single readings scatter.
# What was measured:
# [1] = cAMP Responsive Elements (CRE) small molecule antagonists, cell-based qHTS assay: qHTS cell viability counter screen (AID 2060913); further: nearly all actives have a fitted effect of over 40% in size
# In short: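 CRE-bla HEK293T cells (2,000/well, 18 h) given compound plus NKH477 0.25 uM final for 3 h at 37C; viability counter-screen by CellTiter-Glo luminescence in same wells after 30 min.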
# [2] = cAMP Responsive Elements (CRE) small molecule agonists, cell-based qHTS assay: qHTS cell viability counter screen (AID 2060914);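 further: viability read after 3 h of compound exposure; nearly all actives have a fitted effect of over 50% in size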
# In short: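 CRE-bla HEK293T cells in 10% dialyzed FBS medium were exposed to compounds for 3 h at 37C after 18 h plating. CellTiter-Glo was then added in the same wells, and luminescence was read after 30 min at room temperature.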
# Potency means the concentration at half of the fitted maximal effect.
smiles,measurement,setting,value
CC(C)=CCC/C(C)=C\CO,Potency,[1],inactive
same,Potency,[2],inactive
CC(C)(C)c1cc(C(C)(C)C)c(O)c(C(C)(C)C)c1,Potency,[1],inactive
same,Potency,[2],inactive
O=C(O)/C=C(\CC(=O)O)C(=O)O,Potency,[1],inactive
same,Potency,[2],inactive
CCN1CCCC1CN (configuration not stated),Potency,[1],inactive
same,Potency,[2],inactive
COc1ccc(C(=O)c2ccc(OC)cc2O)c(O)c1,Potency,[1],inactive
same,Potency,[2],inactive
CC(=O)Nc1cccc(C)c1,Potency,[2],inactive
CCCCS,Potency,[1],inactive
same,Potency,[2],inactive
NC(N)=Nc1nc(CSCC/C(N)=N/S(N)(=O)=O)cs1,Potency,[1],inactive
same,Potency,[2],inactive
CC(C)(C)OCC1CO1 (configuration not stated),Potency,[1],inactive
same,Potency,[2],inactive
CC(=O)[C@H]1[C@H](C#N)C[C@H]2[C@@H]3CC=C4C[C@@H](O)CC[C@]4(C)[C@H]3CC[C@@]21C,Potency,[1],inactive
same,Potency,[2],inactive
CO[C@H]1C=CO[C@@]2(C)Oc3c(C)c(O)c4c(O)c(c5c(c4c3C2=O)=NC2(CCN(CC(C)C)CC2)N=5)NC(=O)/C(C)=C\C=C/[C@H](C)[C@H](O)[C@@H](C)[C@@H](O)[C@@H](C)[C@H](OC(C)=O)[C@@H]1C,Potency,[1],inactive
same,Potency,[2],inactive
O=C(O)Cc1ccc(CCNS(=O)(=O)c2ccc(Cl)cc2)cc1,Potency,[2],inactive
CC(C)(C)Cl,Potency,[1],inactive
same,Potency,[2],inactive
O=C1OC(=O)c2cccc3cccc1c23,Potency,[2],inactive
C=CCn1c(=O)n([C@@H]2O[C@H](CO)[C@@H](O)[C@H]2O)c2nc(N)[nH]c(=O)c21,Potency,[1],inactive
same,Potency,[2],inactive
Cc1cc(-n2nc3ccc(Cl)cc3n2)c(O)c(C(C)(C)C)c1,Potency,[1],inactive
same,Potency,[2],inactive
C=C1CC[C@H](O)C/C1=C\C=C1/CCC[C@]2(C)[C@@H]([C@H](C)CCCC(C)C)CC[C@@H]12,Potency,[2],inactive
OCCC(F)(F)C(F)(F)C(F)(F)C(F)(F)C(F)(F)C(F)(F)F,Potency,[2],inactive
c1ccc(Sc2ccccc2)cc1,Potency,[2],inactive
CCCC(=O)OC,Potency,[1],inactive
same,Potency,[2],inactive
Cc1ccc(S(=O)(=O)O)c(C)c1,Potency,[2],inactive
C=C(C)C(N)=O,Potency,[1],inactive
same,Potency,[2],inactive
[O-][n+]1ccccc1SSc1cccc[n+]1[O-],Potency,[1],0.461 µM (active)
same,"activity change, negative = cytotoxicity",[2],-16.6% [at 18.9 µM]
CC(C)CCCCCOC(=O)CS,Potency,[2],inactive
CC(C)(C)CC(C)(C)c1ccccc1O,Potency,[1],61.4 µM (active)
same,Potency,[2],61.4 µM (active)
CN(C(=O)CCCOc1ccc2[nH]c(=O)ccc2c1)C1CCCCC1,Potency,[1],inactive
same,Potency,[2],inactive
C=CN1CCCC1=O,Potency,[1],inactive
same,Potency,[2],inactive
OCC(O)CO,Potency,[2],inactive
COc1ccc2c(c1)c(CC(=O)OC/C=C(\C)CC/C=C(\C)CCC=C(C)C)c(C)n2C(=O)c1ccc(Cl)cc1,Potency,[1],inactive
same,Potency,[2],inactive
CC(=O)OCc1ccc2c(c1)OCO2,Potency,[1],inactive
same,Potency,[2],inactive
N=C(N)c1ccc2cc(OC(=O)c3ccc(N=C(N)N)cc3)ccc2c1,Potency,[1],inactive
same,Potency,[2],inactive
CN(C)/N=N/c1nc[nH]c1C(N)=O,Potency,[1],inactive
same,Potency,[2],inactive
COc1ccc(C(=O)Nc2ccccc2)cc1[N+](=O)[O-],Potency,[1],inactive
same,Potency,[2],inactive
COc1cc(C(=O)NC2CCN(C)CC2)ccc1Nc1ncc2c(n1)N(C1CCCC1)CC(F)(F)C(=O)N2C,Potency,[2],inactive
CN(C)CCCN1c2ccccc2Sc2ccc(C(F)(F)F)cc21,Potency,[2],inactive
CC[C@@H]1C[C@H](N(Cc2cc(C(F)(F)F)cc(C(F)(F)F)c2)C(C)=O)c2cc(C(F)(F)F)ccc2N1C(=O)OC(C)C,Potency,[2],inactive
CO/N=C(\C(=O)N[C@@H]1C(=O)N2C(C(=O)O)=C(CSc3nc(=O)c(O)nn3C)CS[C@H]12)c1csc(N)n1,Potency,[2],inactive
O=[N+]([O-])c1cc(N(CCO)CCO)ccc1NCCO,Potency,[2],inactive
O=C(O)c1ccc(C(=O)O)c(C(=O)O)c1,Potency,[2],inactive
O=[N+]([O-])c1ccc(Nc2ccc(Nc3ccccc3)c(S(=O)(=O)O)c2)c([N+](=O)[O-])c1,Potency,[2],inactive
COc1ccc(C)cc1[N+](=O)[O-],Potency,[2],inactive
O=C(O)C(=O)Nc1cccc(-c2nn[nH]n2)c1,Potency,[2],inactive
CCCc1ccc(OC)cc1,Potency,[2],inactive
CC(C)CCCCCCCOC(=O)c1ccc(C(=O)OCCCCCCCC(C)C)c(C(=O)OCCCCCCCC(C)C)c1,Potency,[2],inactive
O=c1cc(-c2ccccc2)oc2cc(O)cc(O)c12,Potency,[2],inactive
CCCCN(CCCC)C(=O)N(CCCC)CCCC,Potency,[2],inactive
O=C(O)c1cc(Cl)cc(Cl)c1,Potency,[2],inactive
Oc1ccc(-c2ccc(O)cc2)cc1,Potency,[2],inactive
OCCN1CCN(CCCN2c3ccccc3Sc3ccc(Cl)cc32)CC1,Potency,[2],inactive
CN(C(=O)CN(CCO)CC(=O)N(C)C(C)(C)Cc1ccccc1)C(C)(C)Cc1ccccc1,Potency,[2],inactive
CNS(=O)(=O)c1cc(C(=O)N2CCC(CCN3C4CCC3CC(n3c(C)nc5ccccc53)C4)(c3cccc(F)c3)CC2)c(Cl)cc1F (configuration not stated),Potency,[2],inactive
Nc1cnn([C@@H]2O[C@H](CO)[C@@H](O)[C@H]2O)c(=O)n1,Potency,[2],0.97 µM (active)
C=CCCCCCCCCCCCC,Potency,[2],inactive
N[C@H]1C(O)O[C@H](CO)[C@H](O)[C@@H]1O (some centres not stated),Potency,[2],inactive
CC(Cc1cccc(C(F)(F)F)c1)NCCOC(=O)c1ccccc1 (configuration not stated),Potency,[2],inactive
C=COCCCCO,Potency,[2],inactive
COc1ccccc1NC(=O)c1cc2ccccc2cc1O,Potency,[2],30.6 µM (active)
CC(C)(CO)[C@@H](O)C(=O)NCCCO,Potency,[2],inactive
CNCCC(Oc1ccc(C(F)(F)F)cc1)c1ccccc1 (configuration not stated),Potency,[2],inactive
Clc1ccc(C(Cn2ccnc2)OCc2c(Cl)cccc2Cl)c(Cl)c1 (configuration not stated),Potency,[2],inactive
C#CCN(C)CCCOc1ccc(Cl)cc1Cl,Potency,[2],inactive
OC[C@]1(O)OC[C@@H](O)[C@H](O)[C@@H]1O,Potency,[2],inactive
CN1CCN(CCCN2c3ccccc3Sc3ccc(C(F)(F)F)cc32)CC1,Potency,[2],inactive
CCCCCCCCS(=O)C(C)Cc1ccc2c(c1)OCO2 (configuration not stated),Potency,[2],inactive
CC(C)Nc1cccnc1N1CCN(C(=O)c2cc3cc(NS(C)(=O)=O)ccc3[nH]2)CC1,Potency,[2],inactive
CN1CCCC1=O,Potency,[2],inactive
O=S(=O)(O)c1ccc(N=Nc2c(O)ccc3ccccc23)cc1,Potency,[2],inactive
CC(C)[C@@H]1CC[C@@H](C)CC1=O,Potency,[2],inactive
Cc1cc(-c2ccc(N=Nc3cc(S(=O)(=O)O)c4ccccc4c3N)c(C)c2)ccc1N=Nc1cc(S(=O)(=O)O)c2ccccc2c1N,Potency,[2],inactive
OC(CCl)CCl,Potency,[2],inactive
CC[C@@H]([C@H](C)O)n1ncn(-c2ccc(N3CCN(c4ccc(OC[C@@H]5CO[C@@](Cn6cncn6)(c6ccc(F)cc6F)C5)cc4)CC3)cc2)c1=O,Potency,[2],26.6 µM (active)
O=C(O)CONC(=O)c1ccccc1,Potency,[2],inactive
CN(C)CCOc1ccccc1Cc1ccccc1,Potency,[2],inactive
